# This is a sample that favours compounds with a hit; in the whole collection about 6.6% have one here.
# SW480 rereplic – DNA re-replication induction in SW480 cells | SW480 DNA re-replication, Hoechst DNA content imaging, 48 h | Potency, µM (doses to about 46.1 µM), actives largely listed as activators | 340,000 compounds, 1.8% hits; also: nearly all actives have a fitted effect of over 55% in size
#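 Image-based read-out: total Hoechst fluorescence of nuclei (405 nm excitation, 500-530 nm emission), with hits raising the fraction of high-intensity nuclei. SW480 colon cells incubated 48 hr with compounds at 37 C.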
# KB-3-1 cytotox – kills parental KB-3-1 adenocarcinoma cells. KB-3-1 viability, CellTiter-Glo ATP luminescence, 72 h. Potency, µM (titrated, usually from 46.1 µM), hits mostly cytotoxic. 400,000 compounds, 1.4% hits; also: nearly all actives have a fitted effect of over 60% in size
#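 Using CellTiter-Glo luminescence, growth of non-resistant KB-3-1 adenocarcinoma cells is assessed 72 h after pin-tool compound addition at 37 °C. Normalized responses across the concentration series yield fitted curves.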
# TSG101-PTAP inh – blocks PTAP/TSG101 interaction to inhibit HIV-1 budding; Fluorescence polarization, FITC-PTAP peptide / Tsg101 binding; Potency, µM (doses to about 115 µM), usual class: inhibitors; 340,000 tested, under 10 active; AID 493005; active = well fitted inhibition curve with a large enough effect in the main read-out, with a control signal flat, not every such curve was filed as active; inconclusive = small, poorly fitted or top-dose-only effect, or effect the other way, or a change in a side signal; inactive = no such curve, though single readings can be large or run the other way
# Target sequence (Q99816 whole entry, looked up): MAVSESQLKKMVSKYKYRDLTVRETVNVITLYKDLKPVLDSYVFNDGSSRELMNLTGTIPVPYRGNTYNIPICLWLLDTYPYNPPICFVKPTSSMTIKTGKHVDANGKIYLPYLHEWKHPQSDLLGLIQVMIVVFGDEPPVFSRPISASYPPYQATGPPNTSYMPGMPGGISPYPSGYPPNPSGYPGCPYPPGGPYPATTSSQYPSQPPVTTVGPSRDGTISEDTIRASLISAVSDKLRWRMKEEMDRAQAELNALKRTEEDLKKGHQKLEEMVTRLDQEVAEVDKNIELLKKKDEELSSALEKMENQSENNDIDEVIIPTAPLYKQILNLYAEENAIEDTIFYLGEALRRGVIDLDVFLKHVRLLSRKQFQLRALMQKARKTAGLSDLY
#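 Fluorescence anisotropy tracks displacement of a FITC-tagged PTAP peptide (50 nM) from the Tsg101 binding domain (10 uM), following a 20 min room-temperature incubation at pH 7.5.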
# RGS4 inh – human RGS4 inhibition. P49798. Transcreener GDP fluorescence polarization, RGS4-accelerated GTP hydrolysis. Potency, µM (top dose mostly 114 µM), actives largely listed as inhibitors. 390,000 compounds, 0.039% hits; also: nearly all actives have a fitted effect of over 75% in size
# Target sequence (P49798 whole entry, looked up): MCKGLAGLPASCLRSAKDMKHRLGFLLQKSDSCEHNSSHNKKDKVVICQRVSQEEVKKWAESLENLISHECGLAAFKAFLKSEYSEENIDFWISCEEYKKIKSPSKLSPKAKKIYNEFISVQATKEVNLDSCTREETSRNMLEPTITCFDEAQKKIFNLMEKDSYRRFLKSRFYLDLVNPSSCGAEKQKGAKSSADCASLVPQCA
#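 MLSMR compounds (23 nl, pin-transferred) preincubated 10 min at room temperature with a 500nM (2x) first reagent, then RGS4 at 900nM (2x) plus Transcreener GDP mix added; fluorescence polarization (620/688 nm) read before and after 90 min at 30 °C.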
# MCF10A rerep – DNA re-replication induction in MCF 10a cells; Potency, µM (titrated, usually from 46.1 µM), hits mostly activators; 350,000 compounds, 2.9% hits; AID 624296; MCF 10A DNA re-replication, Hoechst nuclear intensity, 48 h; also: nearly all actives have a fitted effect of over 50% in size
# KB-V1 cytotox – kills drug-selected multidrug resistant KB-V1 cells; KB-V1 MDR cells viability, CellTiter-Glo, 72 h; Potency, µM (doses to about 46.1 µM), hits mostly cytotoxic; 400,000 compounds, 3.4% hits; also: nearly all actives have a fitted effect of over 60% in size
#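 Drug-selected KB-V1 cells, grown in DMEM lacking phenol red with 10% FBS, receive compound titrations; after three days at 37 degrees C, surviving cell ATP is quantified by CellTiter-Glo luminescence and responses normalized and curve-fitted.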
# Numbers stand for hits; – = inactive; ? = inconclusive; · = no result given; [ ] = remark or other dose. Unless noted, calls follow the shape of the dose curve; as a rule, active = well fitted curve in the direction sought with a large enough effect; inconclusive = small, poorly fitted or top-dose-only effect, or another doubt; inactive = no such curve, though single readings can be large; an effect the other way counts as inactive or inconclusive.
SMILES,SW480 rereplic,KB-3-1 cytotox,TSG101-PTAP inh,RGS4 inh,MCF10A rerep,KB-V1 cytotox
Cc1ccc(S(=O)(=O)N2CCCC2C(=O)N(C)Cc2cccs2)cc1 (centres undefined),–,–,–,–,–,20.6µM
O=[S+]([O-])([O-])c1ccc2c(c1)cc([S+](=O)([O-])[O-])c1nn(-c3ccc(/C=C/c4ccc(-n5nc6c([S+](=O)([O-])[O-])cc7cc([S+](=O)([O-])[O-])ccc7c6n5)cc4[S+](=O)([O-])[O-])c([S+](=O)([O-])[O-])c3)nc12,·,?,·,–,·,–
Clc1ccc(-c2csc3ncnc(Cl)c23)cc1,21µM,–,–,–,18µM,–
Cc1ccc2nc3c(cc2c1)c(NC(=O)C(C)(C)C)nn3CC(C)C,?,–,–,–,2.9µM,–
COc1cc(OC)c2c(c1)C(=O)OC2c1cc(OC)c(OC)cc1C (centres undefined),·,–,·,–,·,–
O=C(CCc1nc2ccccc2c(=O)[nH]1)NCCN1C(=O)S/C(=C\c2ccccc2Cl)C1=O,–,–,–,?,–,?
Cc1ccc(S(=O)(=O)N(C)C)cc1NC(=S)NC12CC3CC(CC(C3)C1)C2,–,–,–,–[11.4 µM],?,–
Cc1ccc(-c2csc3ncnc(SCC(=O)c4ccc5c(c4)OCCO5)c23)cc1,–,–,–,–,–,–
Cc1ccc(-n2ncc3c(NNC(=O)Cc4ccccc4)ncnc32)cc1,–,–,–,–,23.1µM,?
COC(=O)CS(=O)(=O)c1nnc([C@H](Cc2ccccc2)NC(=O)OC(C)(C)C)o1,?,?,–,?,13µM,?
COc1ccc(/C=C2\CCC/C(=C\c3ccc(OC)c(OC)c3OC)C2=O)c(OC)c1OC,–,–,–,–,–,–
Cc1nc2nc(SCC(=O)NCCc3ccc(Cl)cc3)nn2c(C)c1Cc1ccccc1,·,–,·,–,·,?
Brc1cccc(-c2nnn3c2nc(NCc2ccc4c(c2)OCO4)c2ccccc23)c1,·,–,·,–,·,–
Cc1ccc(CNC(=O)CCS(=O)(=O)c2cc3c4c(c2)CCN4C(=O)CC3)cc1,·,–,·,–,·,–
COc1ccc(-c2nc(C)c(CCNC(=O)C(=O)Nc3ccccc3OC)s2)cc1,·,–,·,–,·,–
Cc1ccc2c(c1)C(=O)C(=O)N2Cc1ccc(Br)cc1,18µM,–,–,?,?,?
NS(=O)(=O)c1cccc(NC(=O)c2cc(=O)c3ccccc3o2)c1,–,–,–,–,–,–
O=C1CCC(c2ccc3c(c2)CCC3)=NN1,–,1.2µM,–,–,–,–
O=C(c1cc([N+](=O)[O-])ccc1N1CCCCC1)N1CCc2ccccc21,6.51µM,5.8µM,–,–,3.66µM,5.8µM
Cc1nc2c(sc(=S)n2Cc2ccco2)c(=O)n1CC(=O)Nc1cc(F)ccc1F,–,–,–,–,23µM,–
CCOC(=O)c1ccc(NC(=O)c2cc(=O)c3cc(CC)ccc3o2)cc1,·,–,·,–,·,–
CC1=C(c2ccc(C)cc2)S(=O)(=O)N(Cc2ccc(C(=O)Nc3ccc(F)cc3C)cc2)C1=O,·,?,·,–,·,?
CC(=O)Nc1nnc(SCC(=O)N2CCCc3ccccc32)s1,–,–,–,–,1.8µM,–
Cc1cc(C)nc(SCc2nnc(SCC(=O)Nc3nc(-c4ccccc4)cs3)n2-c2ccccc2)n1,–,–,–,–,–,–
CC(C)N(Cc1nc(-c2ccccc2)no1)C(=O)CN1C(=O)c2ccccc2C1=O,–,–,·,–,–,10.3µM
SMILES,SW480 rereplic,KB-3-1 cytotox,TSG101-PTAP inh,RGS4 inh,MCF10A rerep,KB-V1 cytotox
O=C(NC1CCCCC1)C(c1ccco1)N(Cc1cccs1)C(=O)Cn1nnc2ccccc21 (centres undefined),–,–,·,–,–,5.2µM
O=C(Nc1ccc(F)cc1)c1ccc(CN2CCc3ccccc3C2)cc1,–,?,–,–,–,5.8µM
COc1ccc(-n2nc3cc(C)c(NC(=S)NC(=O)c4ccccc4C)cc3n2)cc1,–,–,–,–,3.7µM,–
CCC(C)NC(=O)CSc1nc2n[nH]c(C)c2c(=N)n1-c1cc(Cl)ccc1C (centres undefined),·,–,·,–,·,–
S=C(N/N=C/c1ccc(Cl)c(Cl)c1)Nc1ccccc1Cl,?,20.6µM,–,–,–,–
CCOc1ccc(NC(=S)NC23CC4CC(CC(C4)C2)C3)cc1,–,–,–,–,–,–
CCOC(=O)c1c(C)nc2sc(C(=O)Nc3ccc(C(C)=O)cc3)c(N)c2c1-c1ccc(OC)cc1,2.31µM,?,–,–,–,?
CCCc1nc2oc3c(NCCN4CCOCC4)ncnc3c2c2c1CCCC2,–,–,–,–,–,1.8µM
COc1ccc(-c2csc(N3CCN(S(=O)(=O)c4ccc5c(c4)NC(=O)CO5)CC3)n2)cc1,9.2µM,?,–,–,–,?
Cc1ccc2nc(NC(=O)C3CCN(S(=O)(=O)c4cccnc4)CC3)sc2c1,–,?,–,–,–,?
O=C1CC(c2ccccc2)Cc2nc3nc(C(F)(F)F)nn3cc21 (centres undefined),–,–,–,–,–,–
CCOc1ccc(C(=O)N2CCc3cc(OC)c(OC)cc3C2COc2ccc3c(C)cc(=O)oc3c2)cc1OCC (centres undefined),·,–,·,–,·,–
Cc1cccc(CN2C(=O)[C@@H]3Cc4c([nH]c5ccccc45)C(C)(C)N3C2=O)c1,–,?,–,–,?,?
N#C/C(=C\c1ccc(OC(F)F)cc1)C(=O)N1CCCCC1,–,–,–,–,13µM,–
CCCCc1nn2c(C)c(-c3ccc(OCC)cc3)nc2s1,·,–,·,–,·,–
Cn1c(NCCCO)nc2c(c1=O)C1(CCCCC1)Cc1ccccc1-2,–,–,–,–,18µM,–
COc1cc(NC(=O)c2c(C)nn(-c3ccc(F)cc3)c2-n2cccc2)cc(OC)c1,·,–,·,–,·,–
O=C(NC(Nc1nc2ccc([N+](=O)[O-])cc2s1)(C(F)(F)F)C(F)(F)F)c1ccccc1Cl,?,?,–,–,21µM,–
N#Cc1cnn2c1nc(N1CCCCC1)c1ccccc12,–,?,–,–,–,11.6µM
COc1ccc(-n2c(/C=C/c3cccc(C(F)(F)F)c3)nc3ccccc3c2=O)cc1Cl,·,?,·,–,·,?
O=C(Nc1cccc(-c2nnco2)c1)c1cccs1,–,–,–,–,–,–
COCCCNC(=O)/C(C#N)=C/c1ccc(F)cc1,–,–,–,–,–,–
NS(=O)(=O)c1cccc(NC(=S)NC(=O)C23CC4CC(CC(C4)C2)C3)c1,–,–,–,–,?,18µM
CC(=O)Oc1ccc(C2(C)CC(C)(C)NC(=S)N2C)c(OC(C)=O)c1 (centres undefined),–,–,–,–,1.3µM,–
Cc1ccc(NC(=O)CSc2nnc(-c3cccnc3)s2)cc1,–,–,–,–,–,–
Cc1cc(NC(=O)Nc2ccccc2F)ccc1Br,?,?,–,–,18µM,?

# Screening data deposited in PubChem BioAssay by National Center for Advancing Translational Sciences (NCATS).
